Lmaj promast: reduces viability of Leishmania major promastigotes. resazurin fluorescence viability. inhibition, % at 10 µM. actives 9% (n = 200,000). AID 1063; in the data active = inhibition above about 50%;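 note: promastigotes grown with compound for 44 hours at 28 °C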
Ins promoter up: MIN6 insulin promoter up-regulation; MIN6 insulin promoter-GFP reporter, high-content imaging; active compounds read high; AID 1625; actives 0.3% (n = 190,000); z-score at 5 µM;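 active = z-score above 3 at 5 µM with at least 500 cells counted in the well; inconclusive = wells under 500 cells, flagged as cytotoxic or low count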
WT yeast gro inh: growth inhibition of WT yeast, mitochondrial fusion screen; mitochondrial fusion phenotypic screen, WT strain; actives 2.1% (n = 190,000); inhibition, % at 10 µM; in the data active = inhibition above about 58%; tested in S. cerevisiae
Autophagy mod: alters autophagy in cells. calls only at 10 µM (by protocol). MEF GFP-LC3 puncta imaging; test concentration mostly 10 µM. AID 463193. actives 0.98% (n = 190,000);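 active = percentage of spot-positive cells more than 3 SD above its plate mean, without a fluorescence outlier flag or 80% toxicity; inconclusive = no clear call, values can overlap the other calls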
INS promoter inh: TRM-6 insulin promoter activity inhibition. actives 0.9% (n = 130,000). AID 1273. TRM-6 cells (human fetal islet line), insulin promoter-eGFP reporter, imaging; reporter expression induced with tamoxifen. inhibition, % at 2 µM;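 active = inhibition above the mean plus 3 SD, with well images judged a real hit on visual review, cut at about 60% in these data, passing the limit was not always enough; inconclusive = inhibition over the cutoff but images rejected on review; inactive = inhibition not above the cutoff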
Each line names hits and unclear results; the compound was inactive in the other large screens. Only some compounds are listed: those with a hit (about 11% of all), similar ones and a draw of the others.

O=C(C[n+]1cc2ccccc2c2ccccc21)c1ccccc1	Lmaj promast 99.3
COCCNC(=S)Nc1ccccn1	none (no result: INS promoter inh)
Cc1c(NC(=O)c2ccc(-c3cccc([N+](=O)[O-])c3)o2)c(=O)n(-c2ccccc2)n1C	none
CCOC(=O)c1c(C)n(-c2ccc(C)cc2)c2ccc(OCC(O)CNCC3CCCO3)cc12 (stereo not drawn)	Lmaj promast 100.4, WT yeast gro inh 72.1
Cc1ccc(S(=O)(=O)c2cc3c(=O)n4cccc(C)c4nc3n(Cc3ccco3)c2=N)cc1C	none (no result: Lmaj promast, WT yeast gro inh, Autophagy mod, INS promoter inh)
CC(C)(C)c1ccc(OCc2ccc(C(=O)N/N=C/c3ccc([N+](=O)[O-])cc3)o2)cc1	none
Cn1c(-c2ccccn2)[n+](C)c2ccccc21	none
CCOC(=O)c1c(NC(=O)CSc2nnc(Cc3ccccc3)o2)sc(C)c1C	none (no result: Ins promoter up)
O=C1C2C(c3ccccc3)=NN(c3ccccc3)C2C(=O)N1c1ccccc1 (stereo not drawn)	Lmaj promast 59
COc1ccc(NC(=S)NC(NC(=O)c2cccc(C)c2)C(Cl)(Cl)Cl)c([N+](=O)[O-])c1 (stereo not drawn)	Autophagy mod active (no result: Ins promoter up)
COc1cccc(CN(Cc2ccco2)C(c2ccc(F)cc2)c2nnnn2C(C)(C)C)c1 (stereo not drawn)	Lmaj promast 58.0
Cc1cc(N/N=C/c2ccc(O)cc2O)nc(-n2nc(C)cc2C)n1	Lmaj promast 100 (no result: Ins promoter up, INS promoter inh)
O=C(NCCCn1ccnc1)Nc1ccc(Cl)c(Cl)c1	Lmaj promast 95
c1coc(CNC2CCCCCCC2)c1	none (no result: Ins promoter up, INS promoter inh)
O=C(C1CCCO1)N1CCN(C(=S)Nc2ccc(F)c(Cl)c2)CC1 (stereo not drawn)	none (no result: Ins promoter up, INS promoter inh)
C=CCNc1nc(SCC=C)nc2ccsc12	INS promoter inh 83
Cc1ccc(-n2c(=O)[nH]cc(C(=O)Nc3ccc4c(c3)OCCO4)c2=O)cc1	none
O=C(CSc1cccc[n+]1[O-])c1cc(Cl)ccc1Cl	Lmaj promast 99
Fc1ccc(-c2csc(=S)[nH]2)cc1	Lmaj promast 93, WT yeast gro inh 62
Cc1ccc(C2=NOC(=O)/C2=C\C=C\c2ccccc2)cc1	Lmaj promast 100 (no result: INS promoter inh)
COc1cccc(NC(=O)c2ccc(S(=O)(=O)N3CCCCC3)cc2)c1	none
Cc1cccc(-n2cnc(C(=O)NNC(=S)Nc3ccc(Cl)cc3)c2)n1	Lmaj promast 100 (no result: Ins promoter up)
COc1cccc(C2CC(=O)C3=C(C2)Nc2ccccc2N(C(=O)CCC(=O)O)C3c2ccc(F)cc2)c1 (stereo not drawn)	none (no result: Lmaj promast, WT yeast gro inh, Autophagy mod, INS promoter inh)
COC(=O)c1ccc2nc(Nc3nc4c(F)cc(F)cc4s3)sc2c1	Lmaj promast 52
O=C(CSc1nnc(COc2ccc(Cl)cc2)o1)N1c2ccccc2CCc2ccccc21	Lmaj promast 67
O=C(CN1CCN(Cc2ccc3c(c2)OCO3)CC1)Nc1ccc(F)cc1	Lmaj promast 97
Cc1ccc(-c2nc3ncccc3o2)cc1NC(=O)c1sc2ccccc2c1Cl	none
CC1(C)Cc2nc3sc4c(SCC(=O)NCc5ccccc5)ncnc4c3cc2CO1	Autophagy mod active
COC(=O)CSc1nc2cc3c(cc2cc1C)OCO3	WT yeast gro inh 70.2
CC(=O)NCc1ccc(-c2nc3ccccc3s2)cc1	none (no result: INS promoter inh)
O=S(=O)(Nc1cccc(-c2ccc3nncn3n2)c1)c1ccc(Cl)s1	none
c1ccc(-c2ccc(-n3ccnc3)cc2)cc1	none
COc1ccc(C2=C(N)c3ccccc3C2=O)cc1	INS promoter inh 71
O=C1N(Cc2cccnc2)C[C@@H]2C[C@@H](c3cccc(OC4CCCC4)c3)N3CCC[C@@]123	none (no result: Ins promoter up)
Cc1ccc(S(=O)(=O)c2cc3c(=O)n4ccccc4nc3n(Cc3ccco3)c2=N)cc1	Lmaj promast 62
COc1ccccc1CN(Cc1cc2c(C)ccc(C)c2[nH]c1=O)Cc1nnnn1Cc1ccco1	Lmaj promast 100
CN(C)/C=C1\C(=O)ON=C1c1ccccc1	none
CC1=NN(c2cccc(C(=O)O)c2)C(=O)/C1=C\C=C\c1ccco1	none (no result: Ins promoter up)
CCC1CN(C(=O)Nc2ccc(C)cc2)c2cc(C)ccc2O1 (stereo not drawn)	Autophagy mod active (no result: Ins promoter up)
CN(C)c1ccnc(Oc2ccccc2)c1C#N	none
CN(C)c1ccc(/C=N/NC(=O)c2ccc(Cl)cc2)cc1	none (no result: Ins promoter up)
CCOC(=O)Cc1c(Sc2ccccc2)c2ccccc2n1C	WT yeast gro inh 66 (no result: INS promoter inh)
CCc1ccc2ncc(S(=O)(=O)c3ccc(C)c(C)c3)c(N3CCCC3)c2c1	WT yeast gro inh 72
O=C(Nc1c2ccccc2nc2ccccc12)C(Cl)(Cl)Cl	Lmaj promast 100.5 (no result: Ins promoter up)
COc1ccc2ccccc2c1/C=N/O	none (no result: INS promoter inh)
Nc1nc(-c2cc3ccccc3o2)cs1	none (no result: Lmaj promast, WT yeast gro inh, Autophagy mod, INS promoter inh)
COc1ccc(NS(=O)(=O)c2cc(OCC(N)=O)c(C)cc2Cl)cc1	Lmaj promast 76.0
CCOC(=O)c1cc(-c2ccccc2)nc2nc(N3CCCCC3)sc12	Lmaj promast 72.5
Cc1cccc(NC(=O)c2ccc(C3SCC(=O)N3CCc3ccccc3)cc2)c1C (stereo not drawn)	none
COC(=O)c1[nH]c2ccc(C)cc2c1NC(=O)CCN1CCN(C2CCCCC2)CC1	none (no result: INS promoter inh)
O=C(NNc1nc2cc3c(cc2s1)OCO3)c1cccc(F)c1	Lmaj promast 55
COc1ccc(S(=O)(=O)Oc2ccc3ccccc3c2)cc1	WT yeast gro inh 60
O=C(Cc1ccccc1)NNC(=O)Cc1ccccc1	none (no result: INS promoter inh)
N#Cc1ccc(OCCOCCNC2CCCC2)cc1	Lmaj promast 81 (no result: Ins promoter up)
Brc1ccc(-c2csc(-c3c[nH]c4ccccc34)n2)cc1	none
COc1ccc(C(C(O)C(=O)c2c[nH]c3ccccc23)N2CCN(c3ccc(OC)cc3)CC2)cc1 (stereo not drawn)	Lmaj promast 52
COC(=O)c1cccc(NC(=O)CSc2nnc(C)n2C)c1	none (no result: INS promoter inh)
COc1ccccc1/C=C/C1=NC(=C\C=C/c2ccccc2)/C(=O)O1	Lmaj promast 69
NC(=O)C1CCN(C(=O)N2c3ccccc3Sc3ccccc32)CC1	none (no result: INS promoter inh)
O=C(Nc1ccccc1)N1CCN(Cc2ccc3c(c2)OCO3)CC1	none (no result: INS promoter inh)
CC(=O)c1c(N2CCN(Cc3ccccc3)CC2)nc(=S)n(Cc2ccccc2)c1C	Lmaj promast 63.0
Cn1c(=NC(=O)c2ccccc2[N+](=O)[O-])sc2cc(S(C)(=O)=O)ccc21	none
Cc1cccc(C(C)(C)C)c1OCCN1CCCC1	none
S=c1nc(SCc2ccccc2)[nH]c2ccccc12	WT yeast gro inh 62
Cc1ccccc1C(=O)N1CCc2cc(-c3nc(NC(=O)Cc4ccc5c(c4)OCO5)sc3C)ccc21	Lmaj promast 98.8
CCOC(=O)C1=C(CC)Nc2ccccc2N=C1NC(=O)Nc1ccc(Cl)c(Cl)c1	Lmaj promast 96.9 (no result: Ins promoter up, INS promoter inh)
CCOC(=O)/C(=C/C=C1\Sc2cc(OCC)c(OCC)cc2N1CC)C(C)=O	Lmaj promast 68, Ins promoter up 16, Autophagy mod active
Cn1c(=O)c2c(nc(N/N=C/c3cccnc3)n2Cc2ccc(F)cc2)n(C)c1=O	none (no result: Lmaj promast, WT yeast gro inh, Autophagy mod, INS promoter inh)

Source: PubChem
